Measured values taken from article PMC7819943, “Rice protein-binding microarrays: a tool to detect cis-acting elements near promoter regions in rice”.
The full ranking holds about 68,000 sequences; the median of “fluorescence intensity (a.u.)” is about 9,100, and the highest 2% start at about 16,000. The entries come from a sample that favours the highest values as a whole.

target: OsWRKY34 (Oryza sativa, UniProt Q0JBA9 1-250); experiment: protein-binding microarray (RPBM); PBS, 2% BSA, 51.3 ng/ul salmon testes DNA, 50 uM zinc acetate, 200 nM TF, 25 C, 1 h; high values mean tight binding; settings: protein: recombinant; tags: N-terminal polyhistidine and DsRed monomer fusion (pET32a); label: CyDye5-dUTP incorporated in the synthesized complementary strand; 3' TTTTT single-stranded linker to array surface; dsDNA, one strand shown
How it was run: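 Transcription factors were each fused at the N-terminus to a polyhistidine tag plus DsRed and expressed in E. coli BL21-CodonPlus before Ni–NTA purification. Binding to a double-stranded custom Agilent array was carried out with 200 nM protein at 25 °C for 1 h in PBS, 2% BSA, salmon testes DNA and 50 µM zinc acetate. The binding signal is per-feature fluorescence intensity, in arbitrary units, on an Axon 4000B scanner.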

OsWRKY34, sequence (Q0JBA9 entry or part of it): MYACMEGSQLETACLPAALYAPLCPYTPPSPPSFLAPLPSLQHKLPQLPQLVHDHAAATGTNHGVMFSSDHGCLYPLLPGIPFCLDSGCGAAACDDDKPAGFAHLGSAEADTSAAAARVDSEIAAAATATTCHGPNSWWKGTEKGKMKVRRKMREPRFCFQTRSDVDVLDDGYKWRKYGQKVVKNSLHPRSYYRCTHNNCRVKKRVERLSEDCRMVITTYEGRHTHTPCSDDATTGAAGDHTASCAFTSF

Row | Sequence | binding signal
1 | ACGACCCCTCCAACACATTTCCCTCGCGTCTCGTTGCGATCGGAGTCACCTAGTGCAG | 8480 fluorescence intensity (a.u.)
2 | GGAGGAGTACGACGGGGTGGGAGCGGCGGTGGGTGGGATGCGGAGTCACCTAGTGCAG | 11500 fluorescence intensity (a.u.)
3 | GGAGAGATGCCATGCCGCGCTATGTTGTTCAACTTCAAACCGGAGTCACCTAGTGCAG | 8400 fluorescence intensity (a.u.)
4 | CGCCTTCGCCTCCGGCCCCTTATATGGCGTGGCGGGGAGGCGGAGTCACCTAGTGCAG | 8930 fluorescence intensity (a.u.)
5 | TTGATGGGTTTTGGGTTTTTGTGCTGCTCCTTTTTCGTAACGGAGTCACCTAGTGCAG | 19800 fluorescence intensity (a.u.)
6 | TGTATCTCAAATTCTTTCAGTTGGTTTTGTGCTCTTTTTACGGAGTCACCTAGTGCAG | 8920 fluorescence intensity (a.u.)
7 | GTGGGGCTCGGGTTCCGGCCGGTGTAGGGGAGGGGAGATGCGGAGTCACCTAGTGCAG | 15700 fluorescence intensity (a.u.)
8 | GGCGGCGGTGATTCGGGGATGCGGCGCGGCGGGGAGGAGGCGGAGTCACCTAGTGCAG | 10100 fluorescence intensity (a.u.)
9 | TTCAAAATGTTTGACACCATTGACTTTTTAGCATATGTTTCGGAGTCACCTAGTGCAG | 10000 fluorescence intensity (a.u.)
10 | GCCGTTTCTTCTTTCTTTTTTTTTTCCGTGTGTGTCGTTTCGGAGTCACCTAGTGCAG | 16600 fluorescence intensity (a.u.)
11 | GCTAGCGCTGGAATGGTCCTACTTCTTTCATTTACAACATCGGAGTCACCTAGTGCAG | 8690 fluorescence intensity (a.u.)
12 | ACGCGCGGCCTAGTTGTGTGTGGGTGTGTGAGGTGAGGGGCGGAGTCACCTAGTGCAG | 11000 fluorescence intensity (a.u.)
13 | GATCCTATCATTTTCAACGATGTTAAATCGTCACAGGCTTCGGAGTCACCTAGTGCAG | 8310 fluorescence intensity (a.u.)
14 | GCCGGTCTCCTCCCCGCCACCGCCGCCGCCGCCGCCAATGCGGAGTCACCTAGTGCAG | 8650 fluorescence intensity (a.u.)
15 | GAGTGGGTGTGGGTTTTCTAGTGGGCAGATTTAGTTTTAACGGAGTCACCTAGTGCAG | 17200 fluorescence intensity (a.u.)
16 | TTACTCTACTCATTTAGCTTTTGGTTGGTTGGTTCCCTTCCGGAGTCACCTAGTGCAG | 14400 fluorescence intensity (a.u.)
17 | TACTACTCCCTCCGTTTCAAAATGTTTGACACCGTTGACTCGGAGTCACCTAGTGCAG | 13100 fluorescence intensity (a.u.)
18 | CGGTAGGGCGAGCACGGGTGGGGTTGGTGGTGATTTTTTTCGGAGTCACCTAGTGCAG | 20800 fluorescence intensity (a.u.)
19 | TTCGTTTCAAAATATTTGACACCGTTGACTTTTTAGCACACGGAGTCACCTAGTGCAG | 25700 fluorescence intensity (a.u.)
20 | TTTTCGTCTATTTTATTACTGTTGCTTGCCTACAATTCTCCGGAGTCACCTAGTGCAG | 13500 fluorescence intensity (a.u.)
21 | GATGTGAATCACCCTTTGCTTTGCTGAATCTACTCCTACACGGAGTCACCTAGTGCAG | 10600 fluorescence intensity (a.u.)
22 | ATATTTTAATGAATGACACTGTTGACTTTTTGACAAACGTCGGAGTCACCTAGTGCAG | 13300 fluorescence intensity (a.u.)
23 | GTTCCTTTCAGAAACTGGCATTCGAGTTTTGAGTTTCTCGCGGAGTCACCTAGTGCAG | 8720 fluorescence intensity (a.u.)
24 | CATTTTTGTTTTTTACTGGGAGATTTTTTTTCCTTTTTCTCGGAGTCACCTAGTGCAG | 11200 fluorescence intensity (a.u.)
25 | CGTCGATGCCAATACAATAACCATCATCATCATCATCATTCGGAGTCACCTAGTGCAG | 8210 fluorescence intensity (a.u.)
26 | GACGCCGTTGACTTTTTATCACATATTTGACCGTTCGTCTCGGAGTCACCTAGTGCAG | 20400 fluorescence intensity (a.u.)
27 | GGCGGTGGCGGTGACGGTGGAGGTGGAGGCGGTGTGGCATCGGAGTCACCTAGTGCAG | 8420 fluorescence intensity (a.u.)

Row | Sequence | binding signal
28 | TTTGGGGATTTCTTTCTTATTTTTCTTTCCCTTTTTTTCCCGGAGTCACCTAGTGCAG | 10900 fluorescence intensity (a.u.)
29 | GTGGATTTTTTTTTTCTTTTCTTTTTTCGTTGTTATTTGTCGGAGTCACCTAGTGCAG | 10600 fluorescence intensity (a.u.)
30 | TACGCTGTGATCCCCGTCTTCAATTTCTCGTTCGCTCTCACGGAGTCACCTAGTGCAG | 12800 fluorescence intensity (a.u.)
31 | GAGCTCCTGTTGGTCGGGGACGTTTCGCGTTGGTTCCTCTCGGAGTCACCTAGTGCAG | 12000 fluorescence intensity (a.u.)
32 | ACCCCGACCATCTCCCACCATCGGAGGAGACGCTCAAACTCGGAGTCACCTAGTGCAG | 8340 fluorescence intensity (a.u.)
33 | AGTCCATCTAATTCGGCTGCACTCTTTTTCCCCTGTGAAGCGGAGTCACCTAGTGCAG | 8530 fluorescence intensity (a.u.)
34 | AGCGGTTTCTTGGTTGGGGTTTAGTGTCTGCATTGGATATCGGAGTCACCTAGTGCAG | 18200 fluorescence intensity (a.u.)
35 | ACTTCTTCTACGTGATTTCCTGATTCGCCTCATCCGCTTCCGGAGTCACCTAGTGCAG | 9060 fluorescence intensity (a.u.)
36 | TTGGGAGGGATGGGGCGGTGGTTAGGGGATGAGCGGAGGACGGAGTCACCTAGTGCAG | 13200 fluorescence intensity (a.u.)
37 | CAGGGGTGGGTGTTAGCTGTTGTGCAAGAAGTGGTGTTTGCGGAGTCACCTAGTGCAG | 10600 fluorescence intensity (a.u.)
38 | GAAGCCCACCCAATTCGATTTTTTGGGCCGCCCCACCTTTCGGAGTCACCTAGTGCAG | 8790 fluorescence intensity (a.u.)
39 | CAGCGGGCCCAGCAAGTCAGCCTCACATCTTCTTCTTCATCGGAGTCACCTAGTGCAG | 8340 fluorescence intensity (a.u.)
40 | TATTTGTCATTCGCTGTCTATGACATATGAGCCCTCATGTCGGAGTCACCTAGTGCAG | 8280 fluorescence intensity (a.u.)
41 | TCCTATGCCTGCAGCCTGTATCAAAAAATTTTCACAATGTCGGAGTCACCTAGTGCAG | 8480 fluorescence intensity (a.u.)
42 | AAATTTGTTATTTTTGTTTCGAATTATATAATTCGAATTTCGGAGTCACCTAGTGCAG | 9450 fluorescence intensity (a.u.)
43 | CCGTGGGCCAGACCTTTTTCTTCGACGCTAGACCTGACTACGGAGTCACCTAGTGCAG | 9780 fluorescence intensity (a.u.)
44 | CAATGTTGTCTTGACTTTTTTTTAACGTTTAACCATTTGTCGGAGTCACCTAGTGCAG | 8940 fluorescence intensity (a.u.)
45 | TCTTCTTTTGTTGTCTTCTGCTATCCAATCTCTTGTCAAACGGAGTCACCTAGTGCAG | 10500 fluorescence intensity (a.u.)
46 | CTCCATTCTTGTTTGTTCCTTCTTTGCTTTCAGCTGCTTTCGGAGTCACCTAGTGCAG | 15000 fluorescence intensity (a.u.)
47 | GACACGGAAAATCATGGTTTGACTTTTTTTTTTGGGACGGCGGAGTCACCTAGTGCAG | 19400 fluorescence intensity (a.u.)
48 | GCGCCGTTGTTCTTCCTGCCACATCCATCCTGGTGAGCACCGGAGTCACCTAGTGCAG | 12700 fluorescence intensity (a.u.)
49 | AAACGAATAGTCAAACGTTGATCGAAAAGTCAACGGCGTCCGGAGTCACCTAGTGCAG | 19300 fluorescence intensity (a.u.)
50 | AACTTCTTGCATGTGCCTTTTTTATCATCTGCATATATTTCGGAGTCACCTAGTGCAG | 10300 fluorescence intensity (a.u.)
51 | AACACCGTTCCTCCGCCGCGCCGTCATTGCCACCGGCCTCCGGAGTCACCTAGTGCAG | 9730 fluorescence intensity (a.u.)
52 | CCCTAAATATTTGACGCCGTTGACTTTTTTAAATATGTTTCGGAGTCACCTAGTGCAG | 27300 fluorescence intensity (a.u.)
53 | TTGTTCTTGCTGCATTTCTTCTTCTCGTTTTTTTTTCTTTCGGAGTCACCTAGTGCAG | 16900 fluorescence intensity (a.u.)
54 | ACTTTCTTTTTTTCTTTTTAACCTTGACCTTTACTGGCATCGGAGTCACCTAGTGCAG | 8690 fluorescence intensity (a.u.)
